# Results published in PubChem BioAssay (NCI).
# This is part of a sample that, as a whole, favours compounds with a hit. Of some 83,000 tested, about 20% had one in any assay.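 Compound tested at a single concentration for 48 hours in 96-well plates; a percent growth value below 10 was scored as active.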 A number with no mark means an inactive call. Active and inactive are the calls of the source.
# Test system: HL-60(TB) leukemia
# Assay: NCI-60 one-dose screen, 48 h (100 = growth as untreated, 0 = no growth, -100 = all killed)
# Details: 10 µM unless noted
row,Compound,growth
1,O=C(Nc1cccc(C2=NCCN2)c1)c1ccc(N=Nc2ccc(C(=O)Nc3cccc(C4=NCCN4)c3)cc2)cc1,42.5%
2,C=CCNc1nc(O)c(/C=C2\C=Nc3ncccc32)s1,-14.5% (active)
3,CNCCCn1c2c(c3ccc([N+](=O)[O-])cc3c1=O)C(=O)c1cc(OC)cnc1-2,-32.3% (active)
4,O=C(N/N=C\c1cc(Cl)ccc1O)N/N=C/c1cc(Cl)ccc1O,6.64% (active)
5,COc1ccc(C2=NN(c3ccc(S(N)(=O)=O)cc3)C(c3cn(-c4ccccc4)nc3-c3ccc(Cl)cc3)C2)cc1 (configuration not stated),84.5%
6,C=C(C)[C@@H]1CC[C@]2(C(N)=O)CC[C@]3(C)[C@H](CC[C@@H]4[C@@]5(C)C/C(=C/c6cccnc6)[C@H](O)C(C)(C)[C@@H]5CC[C@]43C)[C@@H]12,0.0883% [100 µM] (active)
7,COc1ccc(-c2cc(Nc3ccnc(N4CCOCC4)n3)on2)cc1,-29.9% (active)
8,O=c1c2ccccc2sc2c(NCCN3CCOCC3)nc3ccccc3c12,75.9%
9,COc1cc(NC(=O)c2cc(O)c(C/C=C(\C)CCC=C(C)C)c(O)c2)cc2c1O[C@]1(C)CC[C@@H](O)C(C)(C)[C@H]1C2,-7.34% (active)
10,COc1ccc2[nH]c(O)c(/C=c3/cc4c(c(-c5ccc(F)c(OC)c5)n3)=Nc3ccccc3-4)c2c1,47%
11,CCN(CC)CCNc1ccc(N=Nc2cnc3ccccc3c2)c2ccccc12,-72.2% (active)
12,C1=C(c2ccccc2)C(c2ccc(OCCN3CCCCC3)cc2)Oc2ccccc21 (configuration not stated),62.7%
13,CCO/C=N/C1=C(C#N)C(c2ccc(OC)cc2)c2c(c3ccccc3n(C)c2=O)O1 (configuration not stated),102%
14,O=C1/C=C/[C@@H](O)[C@@H]2C[C@@H](O)C[C@H]2/C=C/CCC[C@@H](O)CCO1,123%
15,COc1cc(C(=O)Nc2cc(OC)c3ccn(C)c3c2)cc2c1C[C@]1(C)CC[C@@H](O)C(C)(C)[C@H]1O2,1.14% (active)
16,Cc1cnc(C(=O)NNc2nc3sc4c(c3c(=O)[nH]2)C(C)CCC4)cn1 (configuration not stated),-30.7% (active)
17,CCCCC(=O)N/N=C/c1cc(I)cc(I)c1O,4.46% (active)
18,Nc1cc2[nH]c(=O)c3ccccc3c2cc1Br,125%
19,CCOc1ccc(-n2nc(C(=O)NCc3ccccc3OC)nc2-c2cc(OC)c(OC)c(OC)c2)cc1,19.1%

row,Compound,growth
1,COc1cccc(/C=C/C(=O)c2c(C)nc3ccccc3c2/C=C/c2ccccc2)c1OC,13.6%
2,Oc1ccc(N=Nc2ccccn2)c(O)c1,-37.3% (active)
3,CSc1ccc(N2C(=N)C(=S)N(c3ccc(C)cc3)C2=O)cc1,101%
4,COc1cc(C2CC(=O)Nc3c2c(C)nn3-c2nc3ccccc3[nH]2)c(OC)c2c1OCO2 (configuration not stated),26.2%
5,Clc1ccc(Nc2ccnc(N3CCN(c4ccnc5cc(Cl)ccc45)CC3)n2)cc1,72.1%
6,COc1cc(/C=C2\Oc3cc(OCC(=O)c4ccccc4)ccc3C2=O)cc(OC)c1OC,118%
7,Cc1ccc(S(=O)(=O)n2cc(C(=O)C(=O)N3CCOCC3)c3ccccc32)cc1,66.6%
8,Nc1ccc(-c2csc(-n3[nH]c(=O)ccc3=O)n2)cc1,97.1%
9,COC(=O)CCC/C=C\C[C@H]1C=CC(=O)/C1=C/C[C@@H](O)C/C=C\CC(F)(F)F,1.03% (active)
10,Cn1cc(-c2nc(-c3c[nH]c4ncccc34)cs2)c2cc(Br)ccc21,79.1%
11,CCN(CC)CCn1c2ccc(O)cc2c2sc3cc(O)ccc3c(=O)c21,38%
12,O=C(Nc1ccc(Cl)cc1Cl)Nc1ccc(-c2cccnc2)cc1N1CCC(CO)CC1,6.31% (active)
13,Clc1ccc(C(/C=C/c2sc(Cl)nc2Cl)=N/Nc2cc(Cl)cc(Cl)c2)cc1,99.4%
14,O=[N+]([O-])c1ccc(NC(c2ccccc2)c2ccc3cccnc3c2O)cc1 (configuration not stated),-9.64% (active)
15,CCC([N+](=O)[O-])S(=O)(=O)c1ccc(C)cc1 (configuration not stated),132%
16,O=C(OCc1nc2nc(Cl)nc(N3CCOCC3)c2[nH]1)n1ccnc1,-30.1% (active)
17,COc1cc(/C=C/c2cc(/C=C/c3ccc(O)c(OC)c3)n(C(=O)Nc3ccccc3Cl)n2)ccc1O,-24.3% (active)
18,COc1cccc(-c2nn(-c3ccccc3)cc2-c2ccnc(NCCCNS(=O)(=O)c3ccc(Cl)cc3)c2)c1,40%
